These results are taken from PubChem BioAssay (EPA / NIEHS).

Activity calls are given as the source filed them. Rule for the calls: active = hit-call score of the fitted dose curve at least 0.9, where 1 is the maximum; inactive = score below 0.9.

Experiment [1] in a line: ATG_M_32_CIS: Attagene CIS-FACTORIAL HepG2 Assay for M32 Transcription Factor (Internal Marker) (AID 2282949).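 Note: background control marker of the multiplexed CIS panel rather than a real target.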 The note with it: HepG2 Attagene cis-factorial M32 reporter, mRNA; actives raise or lower the signal. Put shortly: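 HepG2 cells transiently transfected with multiplexed cis-regulated reporter units, dosed 24 h. Reporter mRNA quantified by RT-PCR, 6-FAM labelling, HpaI digestion and capillary electrophoresis; bidirectional fit vs DMSO.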

Experiment [2] can be described thus: ATG_M_06_CIS: Attagene CIS-FACTORIAL HepG2 Assay for M06 Transcription Factor (Internal Marker) (AID 2282950). The note with it: HepG2 Attagene CIS-FACTORIAL M06 internal marker reporter; actives raise or lower the signal. Put shortly:
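HepG2 cells transiently transfected with cis-regulated multiple reporter transcription units were exposed to chemical for 24 h; reporter mRNA was quantified by RT-PCR, 6-FAM primer labelling, HpaI digestion and capillary electrophoresis, fitted bidirectionally against DMSO.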

The target in experiment [3] is Hypoxia-inducible factor 1-alpha (Homo sapiens) (UniProt Q16665). Nature of the experiment: ATG_HIF1a_CIS: Attagene CIS-FACTORIAL HepG2 Assay for human Hypoxia Inducible Factor 1 (HIF1A) (AID 2282951). The note with it: HepG2 Attagene cis-factorial HIF1a reporter transcription; actives raise or lower the signal. The method in brief:
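In this multiplexed cell assay, HepG2 cells bearing transfected cis reporters are dosed for 24 h and reporter mRNA is read by RT-PCR plus capillary electrophoresis; signal increases and decreases are both scored against DMSO.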

Experiment [4] deals with Hepatocyte nuclear factor 6 (Homo sapiens) (UniProt Q9UBC0). Put plainly: ATG_HNF6_CIS: Attagene CIS-FACTORIAL HepG2 Assay for human Hepatocyte Nuclear Factor 6 (HNF6) (AID 2282952). The note with it: HepG2 Attagene cis-factorial HNF6 reporter transcription; actives raise or lower the signal. The method in brief: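 HepG2 cells transiently transfected with cis-element-driven multiplexed reporter units measuring endogenous transcription factor activity. After 24 h exposure, reporter mRNA quantified by RT-PCR, FAM-labelled fragments and capillary electrophoresis; bidirectional fitting versus DMSO.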
Sequence of Hepatocyte nuclear factor 6 (Homo sapiens) (Q9UBC0 whole entry, looked up, the tested form may be a part): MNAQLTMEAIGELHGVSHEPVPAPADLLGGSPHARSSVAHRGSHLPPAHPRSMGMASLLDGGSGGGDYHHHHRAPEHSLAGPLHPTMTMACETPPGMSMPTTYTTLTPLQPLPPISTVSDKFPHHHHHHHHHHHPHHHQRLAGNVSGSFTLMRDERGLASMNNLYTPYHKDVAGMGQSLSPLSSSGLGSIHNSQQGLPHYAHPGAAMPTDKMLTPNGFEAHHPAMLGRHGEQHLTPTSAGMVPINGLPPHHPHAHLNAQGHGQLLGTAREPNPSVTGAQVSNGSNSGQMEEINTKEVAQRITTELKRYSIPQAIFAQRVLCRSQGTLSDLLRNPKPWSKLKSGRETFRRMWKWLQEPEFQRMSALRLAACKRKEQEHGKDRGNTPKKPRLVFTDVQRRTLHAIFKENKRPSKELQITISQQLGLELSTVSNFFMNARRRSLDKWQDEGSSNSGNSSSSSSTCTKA

In experiment [5] the target is Heat shock factor protein 1 (Homo sapiens) (UniProt Q00613). Put plainly: ATG_HSE_CIS: Attagene CIS-FACTORIAL HepG2 Assay for human Heat Shock Transcription Factor 1 (HSE) (AID 2282953). The note with it: HepG2 HSE cis-reporter, Attagene RNA transcription; actives raise or lower the signal. The method in brief:
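HepG2 cells transiently transfected with multiple reporter transcription units under cis-regulatory promoter control, measuring endogenous transcription factor activity. After 24 h chemical exposure, reporter mRNA quantified by RT-PCR, fluorescent labelling, HpaI digestion and capillary electrophoresis; bidirectional fit versus DMSO.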

Experiment [6] can be described thus: ATG_MRE_CIS: Attagene CIS-FACTORIAL HepG2 Assay for human Metal Responsive Element (MRE) (AID 2282954). The following applies: HepG2 MRE cis-reporter transcription, Attagene multiplex; actives raise or lower the signal. The method in brief:
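Step one: transfect HepG2 with cis-regulated reporter units. Step two: dose 24 h. Step three: isolate RNA, RT-PCR, 6-FAM label, HpaI digest, capillary electrophoresis. Fit bidirectionally to DMSO.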

Experiment [7] is described as follows: ATG_PBREM_CIS: Attagene CIS-FACTORIAL HepG2 Assay for human Phenobarbital-responsive Enhancer Module (PBREM) (AID 2282955). The note with it: HepG2 PBREM cis-reporter, Attagene multiplexed transcription; actives raise or lower the signal. Put shortly: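 After a 24 h incubation with test chemical, transfected HepG2 cells yield total RNA; reporter-specific RT-PCR products are fluorescently labelled, HpaI-digested and resolved by capillary electrophoresis against ROX size standards.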

Experiment [8] has as its target Paired box protein Pax-6 (Homo sapiens) (UniProt P26367). Put plainly: ATG_Pax6_CIS: Attagene CIS-FACTORIAL HepG2 Assay for human Paired Box 6 (PAX6) (AID 2282956). The following applies: HepG2 CIS-FACTORIAL PAX6 reporter transcription, RNA readout; actives raise or lower the signal. Put shortly: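 HepG2 cells transiently transfected with multiplexed cis-promoter reporter units (endogenous TF activity) were dosed for 24 h. Reporter mRNA was quantified by RT-PCR, 6-FAM labeling, HpaI digestion and capillary electrophoresis; bidirectional fitting versus DMSO baseline.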

Experiment [9] can be described thus: ATG_RORE_CIS: Attagene CIS-FACTORIAL HepG2 Assay for human RAR-related Orphan Receptor Element (RORE) (AID 2282959). The note with it: HepG2 Attagene cis-factorial RORE reporter, mRNA; actives raise or lower the signal. Put shortly: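 Fluorescence intensity of reporter-specific cDNA fragments, separated by capillary electrophoresis, gives the signal. Source: HepG2 liver cells transiently transfected with cis-element reporters and exposed 24 h; DMSO-normalized bidirectional fit.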

Experiment [10] in a line: ATG_Sox_CIS: Attagene CIS-FACTORIAL HepG2 Assay for human SRY-box transcription factor (SOX) (AID 2282960). The following applies: HepG2 Attagene cis-factorial SOX reporter, mRNA; actives raise or lower the signal. Put shortly: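 After 24 h of chemical treatment, transfected HepG2 reporter cells are lysed for total RNA. Transcript levels come from RT-PCR with labelled primer extension and capillary electrophoresis, analysed bidirectionally versus DMSO.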

Experiment [11] deals with Transcription factor Sp1 (Homo sapiens) (UniProt P08047). Put plainly: ATG_Sp1_CIS: Attagene CIS-FACTORIAL HepG2 Assay for human Specificity Protein 1 (Sp1) (AID 2282961). The following applies: HepG2 Sp1 cis-reporter transcription, actives raise or lower the signal. The method in brief:
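Sp1-driven reporter mRNA, read as capillary electrophoresis fluorescence after RT-PCR, in transiently transfected HepG2 cells dosed for 24 h; signal change in either direction relative to DMSO.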

Experiment [12] is described as follows: ATG_SREBP_CIS: Attagene CIS-FACTORIAL HepG2 Assay for human Sterol Regulatory Element Binding (SREBP) (AID 2282962). The note with it: HepG2 Attagene cis-factorial SREBP reporter, mRNA; actives raise or lower the signal. The method in brief:
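HepG2 cells transiently transfected with multiplexed cis-element reporter units report endogenous transcription factor activity. After 24 h of chemical exposure, reporter mRNA was quantified by RT-PCR, 6-FAM labelling, HpaI digestion and capillary electrophoresis; bidirectional fits used DMSO as baseline.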

The target of experiment [13] is Signal transducer and activator of transcription 3 (Homo sapiens) (UniProt P40763). Put plainly: ATG_STAT3_CIS: Attagene CIS-FACTORIAL HepG2 Assay for human Signal Transducer and Activator of Transcription 3 (STAT3) (AID 2282963). The note with it: HepG2, Attagene cis-factorial STAT3 reporter transcription; actives raise or lower the signal. The method in brief: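 Transcript-level reporter assay. HepG2 transient MRTU transfection, 24 h exposure, fluorescence detection after RT-PCR and CE; DMSO baseline.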
Sequence of Signal transducer and activator of transcription 3 (Homo sapiens) (P40763 whole entry, looked up): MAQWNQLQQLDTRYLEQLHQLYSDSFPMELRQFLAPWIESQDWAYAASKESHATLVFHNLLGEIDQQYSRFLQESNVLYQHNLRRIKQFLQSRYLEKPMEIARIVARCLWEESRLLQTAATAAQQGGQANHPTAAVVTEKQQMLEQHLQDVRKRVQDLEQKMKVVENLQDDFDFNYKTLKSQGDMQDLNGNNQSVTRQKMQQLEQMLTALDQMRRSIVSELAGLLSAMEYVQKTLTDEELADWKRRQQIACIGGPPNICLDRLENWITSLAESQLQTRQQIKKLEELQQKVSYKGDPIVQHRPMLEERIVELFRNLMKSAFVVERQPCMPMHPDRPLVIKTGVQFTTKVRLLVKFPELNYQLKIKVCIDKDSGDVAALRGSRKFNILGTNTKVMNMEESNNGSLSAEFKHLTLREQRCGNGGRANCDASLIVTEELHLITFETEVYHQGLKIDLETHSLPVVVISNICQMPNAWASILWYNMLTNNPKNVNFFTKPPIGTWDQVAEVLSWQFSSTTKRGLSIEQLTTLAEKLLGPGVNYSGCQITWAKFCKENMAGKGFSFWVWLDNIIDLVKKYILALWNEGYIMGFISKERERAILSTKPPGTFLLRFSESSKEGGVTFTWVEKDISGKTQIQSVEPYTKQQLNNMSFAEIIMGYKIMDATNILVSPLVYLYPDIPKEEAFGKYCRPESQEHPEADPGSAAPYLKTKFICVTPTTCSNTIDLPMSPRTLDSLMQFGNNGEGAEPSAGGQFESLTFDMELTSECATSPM

Experiment [14] in a line: ATG_TA_CIS: Attagene CIS-FACTORIAL HepG2 Assay for human TA Basal Promoter (AID 2282964). The following applies: HepG2 Attagene CIS-factorial TA basal promoter reporter; actives raise or lower the signal. Put shortly:
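HepG2 cells transiently transfected with multiplexed cis-promoter reporter units, dosed 24 h. Reporter mRNA measured by RT-PCR, 6-FAM labelling, HpaI digestion and capillary electrophoresis; bidirectional fit versus DMSO baseline, serving as background control.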

The nature of experiment [15]: ATG_TCF_b_cat_CIS: Attagene CIS-FACTORIAL HepG2 Assay for human T-Cell-Factor with beta-catenin (TCF/b-cat) (AID 2282965). The note with it: HepG2 TCF/beta-catenin cis-reporter transcription, actives raise or lower the signal. Put shortly: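 Using capillary electrophoresis as the read-out, labelled reporter cDNA fragments from transiently transfected HepG2 were sized and quantified. Exposure lasted 24 hours; activity in either direction was referenced to DMSO.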

Experiment [16] can be described thus: ATG_TAL_CIS: Attagene CIS-FACTORIAL HepG2 Assay for human TAL Basal Promoter (AID 2282966).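 Note: background control endpoint measuring basal TAL promoter reporter mRNA not a specific factor.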 The note with it: HepG2 Attagene cis-factorial TAL promoter reporter; actives raise or lower the signal. Put shortly:
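HepG2 cells transiently transfected with multiplexed cis-promoter reporter units, dosed 24 h. Reporter mRNA quantified by RT-PCR, 6-FAM labelling, HpaI digestion and capillary electrophoresis; TAL basal promoter serves as background control, fitted bidirectionally versus DMSO.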

A short description of experiment [17]: ATG_VDRE_CIS: Attagene CIS-FACTORIAL HepG2 Assay for human Vitamin D Receptor Element (VDRE) (AID 2282968). The note with it: HepG2 VDRE cis-reporter transcription, actives raise or lower the signal. Put shortly:
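RT-PCR/CE readout of reporter mRNA; HepG2, transient transfection, 24 h dosing; DMSO baseline; bidirectional analysis.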

Experiment [18] is described as follows: ATG_PPRE_CIS: Attagene CIS-FACTORIAL HepG2 Assay for human Peroxisome Proliferator-activated Response Element (PPRE) (AID 2282958). The note with it: HepG2 PPRE cis-element reporter, Attagene transcription factor profiling; actives raise or lower the signal. Put shortly: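 Multiplexed reporter transcription units under cis-regulatory promoters were transfected into HepG2 cells to capture endogenous factor activity. A 24 h incubation preceded RNA isolation and fluorescent RT-PCR fragment analysis.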

Experiment [19] is described as follows: ATG_TGFb_CIS: Attagene CIS-FACTORIAL HepG2 Assay for human Transforming Growth Factor (TGF) (AID 2282967). The note with it: HepG2 Attagene CIS TGFb reporter, mRNA transcription; actives raise or lower the signal. Put shortly: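 HepG2 cells transiently transfected with cis-promoter-driven multiplexed reporter units; 24 h compound exposure. Reporter mRNA measured by RT-PCR, 6-FAM labeling, HpaI digestion and capillary electrophoresis; bidirectional fit versus DMSO baseline.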

The nature of experiment [20]: ATG_PXRE_CIS: Attagene CIS-FACTORIAL HepG2 Assay for human Pregnane X Receptor Element (PXRE) (AID 2282957). The following applies: HepG2 Attagene CIS-FACTORIAL PXRE reporter, mRNA; actives raise or lower the signal. The method in brief: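 HepG2 cells transiently transfected with cis-element-driven multiplexed reporter units; after 24 h chemical exposure, reporter mRNA measured by RT-PCR, 6-FAM labelling, HpaI digestion and capillary electrophoresis. Bidirectional fitting relative to DMSO.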

Sequence of Paired box protein Pax-6 (Homo sapiens) (P26367 whole entry, looked up): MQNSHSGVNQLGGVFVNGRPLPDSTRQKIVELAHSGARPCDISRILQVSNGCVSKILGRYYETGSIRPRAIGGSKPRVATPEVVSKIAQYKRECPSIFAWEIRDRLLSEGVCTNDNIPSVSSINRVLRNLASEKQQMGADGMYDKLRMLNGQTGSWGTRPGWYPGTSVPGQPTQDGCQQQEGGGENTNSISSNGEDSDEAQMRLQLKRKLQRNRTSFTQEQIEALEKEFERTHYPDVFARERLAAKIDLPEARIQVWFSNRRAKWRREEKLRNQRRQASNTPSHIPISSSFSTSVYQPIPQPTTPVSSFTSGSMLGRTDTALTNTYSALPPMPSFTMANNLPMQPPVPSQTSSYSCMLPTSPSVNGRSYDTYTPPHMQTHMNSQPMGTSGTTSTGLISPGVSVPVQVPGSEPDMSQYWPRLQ
Sequence of Transcription factor Sp1 (Homo sapiens) (P08047 whole entry, looked up): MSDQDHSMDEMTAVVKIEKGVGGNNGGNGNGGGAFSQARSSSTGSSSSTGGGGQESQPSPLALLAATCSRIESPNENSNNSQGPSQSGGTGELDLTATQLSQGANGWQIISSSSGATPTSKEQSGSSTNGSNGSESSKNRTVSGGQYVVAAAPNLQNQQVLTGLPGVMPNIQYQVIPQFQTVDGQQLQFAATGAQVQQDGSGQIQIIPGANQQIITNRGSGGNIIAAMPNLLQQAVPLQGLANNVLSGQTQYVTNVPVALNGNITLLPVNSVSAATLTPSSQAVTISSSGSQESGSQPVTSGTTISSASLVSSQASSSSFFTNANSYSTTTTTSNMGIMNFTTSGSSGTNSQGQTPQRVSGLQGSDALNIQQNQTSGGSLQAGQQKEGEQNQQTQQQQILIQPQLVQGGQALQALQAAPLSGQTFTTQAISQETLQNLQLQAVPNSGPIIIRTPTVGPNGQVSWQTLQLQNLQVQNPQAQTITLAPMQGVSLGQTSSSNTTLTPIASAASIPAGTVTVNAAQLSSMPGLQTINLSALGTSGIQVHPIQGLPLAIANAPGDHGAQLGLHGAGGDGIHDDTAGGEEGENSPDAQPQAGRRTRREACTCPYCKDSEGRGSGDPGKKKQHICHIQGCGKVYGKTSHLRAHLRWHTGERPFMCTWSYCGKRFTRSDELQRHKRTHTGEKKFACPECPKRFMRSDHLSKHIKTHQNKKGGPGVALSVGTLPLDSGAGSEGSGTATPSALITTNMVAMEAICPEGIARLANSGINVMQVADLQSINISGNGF
Sequence of Heat shock factor protein 1 (Homo sapiens) (Q00613 whole entry, looked up): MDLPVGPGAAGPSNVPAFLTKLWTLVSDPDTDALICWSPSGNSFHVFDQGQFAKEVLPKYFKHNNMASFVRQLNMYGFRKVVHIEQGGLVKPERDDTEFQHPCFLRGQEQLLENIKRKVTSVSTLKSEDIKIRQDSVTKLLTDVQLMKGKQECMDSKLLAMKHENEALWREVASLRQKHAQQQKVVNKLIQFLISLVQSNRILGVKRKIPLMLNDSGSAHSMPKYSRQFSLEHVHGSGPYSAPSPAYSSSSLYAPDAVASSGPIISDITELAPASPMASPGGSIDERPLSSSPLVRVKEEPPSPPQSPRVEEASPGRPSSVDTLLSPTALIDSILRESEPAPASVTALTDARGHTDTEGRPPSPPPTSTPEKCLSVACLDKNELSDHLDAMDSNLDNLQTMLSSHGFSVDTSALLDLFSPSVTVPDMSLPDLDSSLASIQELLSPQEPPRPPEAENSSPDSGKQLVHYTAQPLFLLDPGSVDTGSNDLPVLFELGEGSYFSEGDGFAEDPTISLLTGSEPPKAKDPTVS
Sequence of Hypoxia-inducible factor 1-alpha (Homo sapiens) (Q16665 whole entry, looked up): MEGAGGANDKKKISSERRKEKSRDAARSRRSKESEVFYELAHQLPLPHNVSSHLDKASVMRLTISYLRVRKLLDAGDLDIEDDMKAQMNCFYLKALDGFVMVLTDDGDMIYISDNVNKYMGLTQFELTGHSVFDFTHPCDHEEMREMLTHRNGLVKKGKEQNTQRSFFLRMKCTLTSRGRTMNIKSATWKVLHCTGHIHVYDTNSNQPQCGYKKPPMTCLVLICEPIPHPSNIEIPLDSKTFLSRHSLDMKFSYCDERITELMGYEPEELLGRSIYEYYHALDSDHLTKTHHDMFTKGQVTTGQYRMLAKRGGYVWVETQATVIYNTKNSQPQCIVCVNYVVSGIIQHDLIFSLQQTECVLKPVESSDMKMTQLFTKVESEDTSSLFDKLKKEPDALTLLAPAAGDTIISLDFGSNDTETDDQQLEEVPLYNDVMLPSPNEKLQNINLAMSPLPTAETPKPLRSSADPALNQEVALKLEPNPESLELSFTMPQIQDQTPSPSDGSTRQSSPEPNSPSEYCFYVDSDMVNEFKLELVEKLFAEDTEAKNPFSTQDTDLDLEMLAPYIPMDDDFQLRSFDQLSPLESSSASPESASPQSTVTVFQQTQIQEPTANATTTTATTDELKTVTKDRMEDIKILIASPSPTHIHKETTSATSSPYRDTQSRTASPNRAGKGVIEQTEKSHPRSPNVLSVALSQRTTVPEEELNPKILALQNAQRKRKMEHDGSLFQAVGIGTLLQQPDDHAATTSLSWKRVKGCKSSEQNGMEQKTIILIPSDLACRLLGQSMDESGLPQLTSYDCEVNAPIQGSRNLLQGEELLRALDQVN

In the case of `CC(C)=CC1C(C(=O)OCc2cccc(Oc3ccccc3)c2)C1(C)C` (stereo not given), the compound was classed as inactive in experiment [1], in [2], in experiment [3], in experiment [4], in experiment [5] and in [6]. For the same compound, the result in experiment [7], in [8], in experiment [9], in experiment [10], in experiment [11] and in [12] was inactive. Besides, the call in [13], in [14], in experiment [15], in experiment [16] and in experiment [17] was inactive.
`O=C(NC(=O)c1c(F)cccc1F)Nc1cc(Cl)c(F)c(Cl)c1F`: the result in [1], in experiment [2], in experiment [3], in experiment [4], in experiment [5] and in [6] was inactive. Moreover, the outcome in experiment [7], in experiment [8], in experiment [18], in experiment [9], in experiment [10] and in [11] was inactive. In addition, the outcome in experiment [12], in [13], in [14], in [15], in experiment [16] and in experiment [19] was inactive. Moreover, the result in experiment [17] was inactive.
For orientation: AC50 means the concentration at which the activity in the assay is half-maximal. For the compound `O=S(=O)(Oc1ccc(Cl)cc1)c1ccc(Cl)cc1`, the result in experiment [1], in experiment [2], in experiment [3], in experiment [4], in experiment [5] and in experiment [8] was inactive. Also, the outcome in experiment [18], in experiment [9], in experiment [10], in [11], in experiment [13] and in experiment [14] was inactive. Besides, in [16], the result was inactive. The AC50 in experiment [6] was 53.3 µM (active); in [7], 10.8 µM (active); in [17] it was 10.4 µM (active).
On to `CC(C)(C)c1cc([N+](=O)[O-])cc(C(C)(C)C)c1O`, for which the outcome in experiment [1], in experiment [2], in experiment [3], in [4], in experiment [5] and in [8] was inactive. Besides, the compound was classed as inactive in experiment [11], in experiment [12], in [13], in experiment [14] and in [16]. The half-maximal activity concentration (AC50) was 42.4 µM (active) in experiment [6]; 2.52 µM (active) in experiment [7]; 4.23 µM (active) in experiment [20]; 12.8 µM (active) in experiment [18]; 28.7 µM (active) in [9]; 26.3 µM (active) in [19]. Moreover, the AC50 in experiment [17] was 3.16 µM (active).
